Inconclusive results are not listed. Where a call stands in place of a potency, no number is given. Unmarked numbers belong to inactive results. The source made the active and inactive calls. The call rests on the fitted dose curve.
Assay: qHTS assay to identify small molecule agonists of H2AX - cell viability counter screen (AID 1224847); further: top concentration of the series differs between compounds; nearly all actives have a fitted effect of over 30% in size
Conditions: CHO-K1 viability, CellTiter-Glo luminescence, 3 h; series mostly up to 154 µM
Description: National Center for Advancing Translational Sciences [NCATS]
NIH Chemical Genomics Center [NCGC]
U.S. Environmental Protection Agency [EPA]
National Institutes of Environmental Health Sciences [NIEHS]
National Toxicology Program [NTP]
U.S. Food and Drug Administration [FDA]
HTRF phospho-H2AX (Ser139) assay (Cisbio Bioassays, US) enables the quantitative detection of the histone variant H2AX when phosphorylated on serine 139. When double-stranded DNA breaks, either by ionizing radiation or endogenous physiological processes, H2AX becomes phosphorylated at Ser139. This phospho-Ser139 serves as a sensitive biomarker for the detection of such breaks, localizing the site of DNA repair. So, HTRF phospho-H2AX Ser139 is a pertinent assay to study genome stability, the cell cycle, DNA repair, and it serves as a biomarker for cancer, and to understand aging. Wild type CHO-K1 cells were used to identify the inducers of Phospho-H2AX Ser 139 from the Tox21 compound collections. Also cytotoxicity of the Tox21 10K compound library against the CHO-K1 cell line was tested by measuring the cell viability using CellTiter-Glo assay (Promega, Madison, WI).
Tox21 Assay Protocol Summary:
The CHO-K1 cells suspended in culture medium containing 10% FBS were dispensed at 1000 cells/ 3 ul/well in 1536-well white wall/solid bottom plates (Greiner Bio-One North America, NC) using a Multidrop Combi (Thermo Fisher Scientific Inc., Waltham, MA). After the assay plates were incubated at 37C overnight, 23 nl of compounds at 15 concentrations (from 5-48 columns) or positive control (from 1 to 4 columns) were transferred to the assay plates using a Pintool station (Wako, San Diego, CA) into each well resulting in a final DMSO concentration of 0.76%. After 3hr incubation at 37C, 3 uL/well CellTiter-Glo luminescent cell viability reagent (Promega Corporation, Madison, WI) was added using a Flying Reagent Dispenser (FRD) (Aurora Discovery, CA). After incubation at room temperature for 30 min, the luminescence intensity was read using a ViewLux plate reader (PerkinElmer, Waltham, MA).

Structure (SMILES) | Potency | activity change, negative = cytotoxicity
CCc1cnc(C(=O)O)c(C(=O)O)c1 | inactive | –
CC/C=C/CCO | inactive | –
CCOc1cc(OCC)c(C(C)=O)cc1OCC | inactive | –
CC(C)(C)c1cc(C=O)cc(C(C)(C)C)c1O | inactive | –
C[C@@H](O)[C@H]1C(=O)N2C(C(=O)O)=C(S[C@@H]3CN[C@H](CNS(N)(=O)=O)C3)[C@H](C)[C@H]12 | inactive | –
COc1ccc(/C=C/S(=O)(=O)NC(=O)c2ccc(C)cc2Cl)cc1 | inactive | –
O=C(O)c1cc(C(=O)O)c(C(=O)O)cc1C(=O)O | inactive | –
Cc1nc(C)c(C)nc1C | inactive | –
COC=O | – | -3.81% [at 14 µM]
O=Cc1ccc([N+](=O)[O-])cc1 | inactive | –
CCC1=C(C)CN(C(=O)NCCc2ccc(S(=O)(=O)NC(=O)NC3CCC(C)CC3)cc2)C1=O (stereo not given) | inactive | –
O=c1[nH]nc(-c2ccc([N+](=O)[O-])o2)o1 | inactive | –
O=C(O)c1ccccc1[N+](=O)[O-] | inactive | –
C/C(=C\C(C)CC(C)CC(C)C)C1CC(=O)OC1=O (stereo not given) | inactive | –
CCCC1CCCC(=O)O1 (stereo not given) | inactive | –
COc1ccc(CN(CCN(C)C)c2ncccn2)cc1 | inactive | –
CCCc1ccc(OC)cc1 | inactive | –
O=[N+]([O-])c1ccc(Cl)cc1Cl | inactive | –
COC(=O)/C=C/C(C)=C\C=C\C(C)=C\C=C\C=C(C)\C=C\C=C(C)\C=C\C(=O)O | inactive | –
Cc1cc(C)c(C)c(O)c1 | inactive | –

Structure (SMILES) | Potency | activity change, negative = cytotoxicity
O=P(c1ccccc1)(c1ccccc1)c1ccccc1 | inactive | –
Cc1ccc(NC(=O)c2ccc(CN3CCN(C)CC3)cc2)cc1Nc1nccc(-c2cccnc2)n1 | inactive | –
COc1cc(C)c(Cc2cnc(N)nc2N)cc1OC | inactive | –
OCC(O)c1ccccc1 (stereo not given) | inactive | –
CCOC(=O)CC(O)(CC(=O)OCC)C(=O)OCC | inactive | –
C=CCCC | inactive | –
Nc1ccc(-c2ccc(F)cc2)cc1 | inactive | –
N#CCCCC(C#N)CCC#N (stereo not given) | inactive | –
O=C1c2ccccc2C(=O)C1c1ccc2cc(S(=O)(=O)O)cc(S(=O)(=O)O)c2n1 | inactive | –
Sc1nc(S)nc(S)n1 | inactive | –
CCCCC(CC)COCCC#N (stereo not given) | inactive | –
O=C(O)c1cccnc1Nc1cccc(C(F)(F)F)c1 | inactive | –
CCCCCO | inactive | –
CCCC(=O)OCCC(C)C | inactive | –
CCCCCCCCCC(C)C=O (stereo not given) | inactive | –
O=C1C=CCCC1 | inactive | –
CS(C)=O | inactive | –
O=C(C1CCCCC1)N1CC(=O)N2CCCc3ccccc3C2C1 (stereo not given) | inactive | –
O=S(=O)(O)c1cc(Cl)c(Cl)cc1Cl | inactive | –
CC(C)CCCCCCCOC(=O)c1ccc(C(=O)OCCCCCCCC(C)C)c(C(=O)OCCCCCCCC(C)C)c1 | inactive | –

Reference: PubChem BioAssay (Tox21)
